Measurements: PubChem BioAssay (NCATS)
A number with no mark means an inactive call. Inconclusive results are not listed. A call without a number means that no potency is given here. Active and inactive are the calls of the source. Unless noted, calls come from the whole dose curve; as a rule, active = well fitted curve in the direction sought with a large enough effect; inconclusive = small, poorly fitted or top-dose-only effect, or another doubt; inactive = no such curve, though single readings can be large; an effect the other way counts as inactive or inconclusive.

Columns and labels:
[1] = Cell Viability - MRC5 (AID 434; calls by dose curve;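 note: potency is the fitted concentration of half-maximal effect; cells exposed to compound for 40 hours at 37 °C; potency reflects cytotoxicity seen as loss of intracellular ATP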); conditions: MRC5 lung fibroblast viability, qHTS
Method in brief: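 qHTS cytotoxicity in human lung fibroblast MRC5 cells; 40 hr treatment, 37 °C; cellular ATP by luciferase luminescence; DMSO = 0%, 100 uM tamoxifen = 100% inhibition; Hill-fit AC50.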

[2] = Cellular Toxicity (caspase-3) HUV-EC-C (AID 656); conditions: HUV-EC-C cells, caspase-3 activation (apoptosis), vehicle = 0, 100 µM tamoxifen = 100%; series mostly up to 92.2 µM
Method in brief: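 qHTS; HUV-EC-C, 1000 cells/well; 5 hr settle, 16 hr cmpd, 37°C; Caspase-Glo 3/7, 20 min RT; luminescence. Norm: DMSO = 0%, tamoxifen 100 uM = 100%. Hill-fit AC50.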

[3] = Cellular Toxicity (caspase-3) BJ (AID 658); conditions: BJ fibroblasts, luminescence, normalized: DMSO 0%, staurosporine 100%; series mostly up to 91.7 µM
Method in brief: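 Readout: Caspase-Glo 3/7 luminescence increase in BJ cells after 16 hr treatment at 37 °C. Staurosporine and tamoxifen served as positive controls; AC50 values came from Hill modelling of data normalized to DMSO and 10 uM staurosporine.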

[4] = Cellular Toxicity (caspase-3) Mesangial (AID 660); conditions: mesangial cells, normalized: DMSO 0%, 100 µM tamoxifen 100%; series mostly up to 91.7 µM;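 note: combined caspase 3 and 7 activity read by Caspase-Glo luminescence; cells exposed to compound for 16 h before the caspase read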
Method in brief: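 Human renal glomerular mesangial cells, 1000/well, 5 h at 37 C before 16 h compound treatment. Caspase-Glo 3/7 luminescence after 20 min; normalized to DMSO and 100 uM tamoxifen, AC50 from Hill fit.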

[5] = target: Cytochrome P450 3A4 (Homo sapiens) (UniProt P08684); assay: qHTS Assay for Inhibitors and Substrates of Cytochrome P450 3A4 (AID 884); conditions: recombinant CYP3A4, Luciferin-PPXE luminescence; series mostly up to 57.1 µM; note: nearly all actives have a fitted effect of over 50% in size; note: potency is the fitted concentration of half-maximal effect
Sequence of Cytochrome P450 3A4 (Homo sapiens) (P08684 whole entry, looked up): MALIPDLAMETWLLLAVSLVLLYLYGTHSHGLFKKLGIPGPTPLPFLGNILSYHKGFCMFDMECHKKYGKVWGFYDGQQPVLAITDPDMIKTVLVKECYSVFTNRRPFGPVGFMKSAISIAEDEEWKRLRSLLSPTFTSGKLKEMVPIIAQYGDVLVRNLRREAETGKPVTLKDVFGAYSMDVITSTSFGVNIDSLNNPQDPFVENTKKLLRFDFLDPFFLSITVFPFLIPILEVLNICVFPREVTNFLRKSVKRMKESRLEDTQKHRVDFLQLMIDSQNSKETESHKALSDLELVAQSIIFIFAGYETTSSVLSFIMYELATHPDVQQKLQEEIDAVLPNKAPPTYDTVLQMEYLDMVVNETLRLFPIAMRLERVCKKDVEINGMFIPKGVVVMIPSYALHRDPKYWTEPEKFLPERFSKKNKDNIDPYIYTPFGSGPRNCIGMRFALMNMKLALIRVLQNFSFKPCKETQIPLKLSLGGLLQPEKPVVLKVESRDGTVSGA
Method in brief: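 20 nM human CYP3A4 with 25 uM Luciferin-PPXE (at KM) in 200 mM KPO4, preincubated 10 min with compound; NADPH regeneration started a 60 min RT reaction. Luciferin detected by luminescence, normalized to 57 uM ketoconazole as full inhibition.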

[6] = Cell Viability - LYMP1-002 - Assay at 16 hr (AID 948); conditions: LYMP1-002 lymphoblastoid cell viability; series mostly up to 92.2 µM
Method in brief: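 Seed 2500 LYMP1-002 cells per well in complete medium and hold 5 hr at 37 C. Add compound across a concentration series and incubate 16 hr at 37 C. Add CellTiter-Glo, wait 30 min at room temperature, read luminescence.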

[7] = MultiTox-Fluor Cytotoxicity Assay - LYMP1-003 - Dead Cells (AID 961); conditions: LYMP1-003 lymphoblastoid cells, dead-cell protease fluorescence; series mostly up to 92.2 µM; note: nearly all actives have a fitted effect of over 70% in size
Method in brief: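 LYMP1-003 human lymphoblastoid cells (2500/well) exposed to compound 16 h at 37 C in complete medium; dead-cell protease read with bis-AAF-R110 fluorescence (Ex/Em 485/520) after 60 min at room temperature. Normalized to DMSO and 15 uM tetraoctylammonium bromide; AC50 from Hill fit.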

[8] = Cell Viability - LYMP2-003 (AID 965); conditions: LYMP2-003 lymphoblastoid cell viability; series mostly up to 92.2 µM;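 note: cells exposed to compounds for 24 h before reading; nearly all actives have a fitted effect of over 50% in size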
Method in brief: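 Seed 2500 lymphoblastoid cells/well; incubate 5 hr, 37 C; add compounds; incubate 24 hr, 37 C; add CellTiter-Glo, 30 min RT; read luminescence. AC50 from Hill fit.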

[9] = Cell Viability - LYMP2-011 (AID 969); conditions: LYMP2-011 lymphoblastoid cells viability; series mostly up to 92.2 µM; note: nearly all actives have a fitted effect of over 60% in size
Method in brief: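 2500 cells/well in complete medium, compound-treated 24 h at 37 C. Viability read as intracellular ATP by CellTiter-Glo luminescence after 30 min at room temperature. AC50 from Hill fits of qHTS concentration-response data.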

[10] = Cell Viability - LYMP2-013 (AID 970); conditions: LYMP2-013 lymphoblastoid cells viability; series mostly up to 92.2 µM; note: nearly all actives have a fitted effect of over 55% in size
Method in brief: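 Human lymphoblastoid LYMP2-013 cells, 2500/well, treated 24 h at 37 C in complete medium; viability as intracellular ATP by CellTiter-Glo luminescence after 30 min. AC50 from Hill fits of qHTS concentration-response.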

[11] = Cell Viability - LYMP2-026 (AID 989); conditions: LYMP2-026 lymphoblastoid cell viability, qHTS; series mostly up to 92.2 µM; note: nearly all actives have a fitted effect of over 50% in size
Method in brief: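 Human lymphoblastoid LYMP2-026 cells, 2500/well, exposed to compound 24 h at 37 C in complete medium. Viability as intracellular ATP by CellTiter-Glo luminescence; AC50 from Hill fits of qHTS concentration-response.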

[12] = Cell Viability - LYMP1-002 - Assay at 24 hr (AID 993); conditions: LYMP1-002 lymphoblastoid cells viability; series mostly up to 92.2 µM
Method in brief: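 Human lymphoblastoid LYMP1-002 cells (2500/well) treated 24 h at 37 °C; viability as intracellular ATP by CellTiter-Glo luminescence. Tetraoctylammonium bromide as positive control; AC50 from Hill-equation fits of qHTS concentration-response.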

[13] = qHTS assay for small molecule disruptors of the mitochondrial membrane potential - 1 hr assay (AID 651754; calls by dose curve; note: nearly all actives have a fitted effect of over 35% in size); conditions: series mostly up to 92.2 µM
Method in brief: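 HepG2 cells, attached overnight, were exposed to compound for 1 hr at 37C, then stained 30 min with a potentiometric dye. Ratio of red aggregate (590nm) to green monomer (535nm) fluorescence reports membrane potential; collapse shifts signal toward green.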

[14] = qHTS assay for small molecule disruptors of the mitochondrial membrane potential - 5 hr assay (AID 651755; calls by dose curve; note: nearly all actives have a fitted effect of over 40% in size); conditions: JC-1-type ratio dye; series mostly up to 92.2 µM
Method in brief: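 HepG2, 2,000 cells/well, overnight attach; cpd or DMSO 5 hr, 37C/5% CO2; Mito-MPS 30 min 37C; fluor 490/535 + 540/590 nm.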

[15] = qHTS assay for environmental chemicals that activate the Aryl hydrocarbon Receptor (AhR) signaling pathway (AID 651777); conditions: 1A2-DRE human hepatoma cells, luciferase, 24 h; activation: active compounds read high; note: nearly all actives have a fitted effect of over 15% in size
Method in brief: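 Quantitative HTS in stably transfected human liver-derived cells whose luciferase gene sits downstream of the CYP1A2 promoter and dioxin response element. After 24 hr exposure at 37 C, One-Glo luminescence was measured.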

[16] = target: Peroxisome proliferator-activated receptor alpha (Homo sapiens) (UniProt Q07869); assay: qHTS assay for small molecule agonists of the peroxisome proliferator-activated receptor alpha (PPARalpha) signaling pathway (AID 651778); conditions: PathHunter PPARalpha complementation, chemiluminescence, 6 h; active compounds read high
Sequence of Peroxisome proliferator-activated receptor alpha (Homo sapiens) (Q07869 whole entry, looked up): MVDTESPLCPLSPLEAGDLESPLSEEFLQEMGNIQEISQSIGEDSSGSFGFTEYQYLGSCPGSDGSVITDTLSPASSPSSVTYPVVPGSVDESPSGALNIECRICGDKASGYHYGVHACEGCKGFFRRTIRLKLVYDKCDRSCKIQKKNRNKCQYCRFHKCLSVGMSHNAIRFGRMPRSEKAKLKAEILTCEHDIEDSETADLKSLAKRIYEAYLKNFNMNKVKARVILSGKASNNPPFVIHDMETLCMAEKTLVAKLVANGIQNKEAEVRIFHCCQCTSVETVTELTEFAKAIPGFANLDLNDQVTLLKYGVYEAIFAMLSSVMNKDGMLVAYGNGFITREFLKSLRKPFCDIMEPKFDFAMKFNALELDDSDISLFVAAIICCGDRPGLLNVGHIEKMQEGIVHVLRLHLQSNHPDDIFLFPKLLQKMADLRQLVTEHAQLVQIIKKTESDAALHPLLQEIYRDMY
Method in brief: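 Chemiluminescence from complemented enzyme reported PPARalpha activation in cells after 6 hr of compound treatment at 37 C. The detection reagent was incubated for 60 min at room temperature, and compounds were scored as agonists.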

[17] = target: Nuclear receptor ROR-gamma (Homo sapiens) (UniProt P51449); assay: qHTS assay for small molecule antagonists of the retinoid-related orphan receptor gamma (ROR-gamma) signaling pathway (AID 651802); conditions: ROR-gamma antagonist cell reporter assay; series mostly up to 92.2 µM;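 note: luciferase reporter luminescence driven by ROR response element; nearly all actives have a fitted effect of over 60% in size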
Sequence of Nuclear receptor ROR-gamma (Homo sapiens) (P51449 whole entry, looked up): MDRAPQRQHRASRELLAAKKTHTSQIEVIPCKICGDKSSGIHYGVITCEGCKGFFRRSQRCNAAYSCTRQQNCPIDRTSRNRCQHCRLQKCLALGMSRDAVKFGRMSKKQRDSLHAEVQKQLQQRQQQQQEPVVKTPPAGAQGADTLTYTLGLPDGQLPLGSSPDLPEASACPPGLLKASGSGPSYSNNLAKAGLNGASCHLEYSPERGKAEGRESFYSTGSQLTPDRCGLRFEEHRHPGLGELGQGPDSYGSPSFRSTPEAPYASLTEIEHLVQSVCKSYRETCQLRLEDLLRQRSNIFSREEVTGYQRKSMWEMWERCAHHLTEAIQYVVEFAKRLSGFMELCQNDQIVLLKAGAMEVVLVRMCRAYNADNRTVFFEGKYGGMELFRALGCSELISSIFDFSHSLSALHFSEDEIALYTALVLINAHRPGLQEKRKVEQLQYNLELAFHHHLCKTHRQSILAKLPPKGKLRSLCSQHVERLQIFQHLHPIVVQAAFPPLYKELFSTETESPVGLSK
Method in brief: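 CHO cells with TET-inducible ROR-gamma and RORE-luciferase reporter, dosed then doxycycline-induced. After 16 h at 37C, One-Glo luminescence read; decreased signal indicates antagonism.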

[18] = target: Nuclear receptor subfamily 1 group I member 2 (Rattus norvegicus) (UniProt Q9R1A7); assay: qHTS assay for small molecule activators of the rat pregnane X receptor (rPXR) signaling pathway (AID 651751; call rule not given here); conditions: rPXR reporter cells, luciferase (One-Glo), 24 h
Sequence of Nuclear receptor subfamily 1 group I member 2 (Rattus norvegicus) (Q9R1A7 whole entry, looked up): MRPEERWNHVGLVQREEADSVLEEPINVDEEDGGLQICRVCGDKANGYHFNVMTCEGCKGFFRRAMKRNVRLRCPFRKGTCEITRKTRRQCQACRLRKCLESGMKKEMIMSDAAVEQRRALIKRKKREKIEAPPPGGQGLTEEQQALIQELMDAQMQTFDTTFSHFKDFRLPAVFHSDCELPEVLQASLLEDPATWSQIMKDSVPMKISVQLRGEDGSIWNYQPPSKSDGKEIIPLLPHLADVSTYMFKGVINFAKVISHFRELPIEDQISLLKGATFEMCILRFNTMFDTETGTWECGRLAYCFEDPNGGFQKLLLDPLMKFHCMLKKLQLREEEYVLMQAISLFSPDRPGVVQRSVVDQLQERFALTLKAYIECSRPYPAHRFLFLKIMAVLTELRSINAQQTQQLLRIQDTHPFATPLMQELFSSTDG

[19] = qHTS assay for small molecule activators of the human pregnane X receptor (PXR) signaling pathway (AID 720659; call rule not given here); conditions: DPX-2 HepG2 CYP3A4-luciferase, 24 h; series mostly up to 92.3 µM
[20] = Cellular Toxicity (caspase-3) H-4-II-E (AID 663); conditions: H-4-II-E rat hepatoma; Potency: caspase-3 activation; series mostly up to 92.2 µM;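 note: cells exposed to compound for 16 hr before readout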
Method in brief: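 Apoptosis induction is scored as increased luminescence from caspase 3/7 substrate cleavage in rat hepatoma H-4-II-E cells exposed to compound for 16 hr. Activity is scaled between DMSO and 100 uM tamoxifen.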

Structure (SMILES)	Potency [1] [µM]	outcome [2]	outcome [3]	outcome [4]	Potency [5]	outcome [6]	Potency [7]	Potency [8]	Potency [9]	Potency [10]	Potency [11]	Potency [12]	Potency [13]	Potency [14]	activation [15] [%]	max response [16] [%]	Potency [17]	max response [18] [%]	outcome [19]	Potency [20]
Cc1ccc([N+](=O)[O-])cc1	> 92	inactive	inactive	inactive	inactive	inactive	inactive	inactive	inactive	inactive	inactive	inactive	inactive	inactive	-0.408	-0.114	inactive	3.32	inactive	–
Clc1ccc(C(Cl)(Cl)Cl)cc1Cl	> 92	inactive	inactive	inactive	inactive	inactive	–	inactive	inactive	inactive	inactive	inactive	inactive	inactive	-0.831	1.82	inactive	3.68	inactive	inactive
O=S(=O)(O)F	> 92	inactive	inactive	inactive	inactive	inactive	–	inactive	inactive	inactive	inactive	inactive	inactive	inactive	0.54	-0.405	–	0.583	inactive	inactive
Clc1ccc(C(Cl)(Cl)Cl)c(Cl)c1	> 92	inactive	inactive	inactive	–	inactive	inactive	inactive	inactive	inactive	inactive	inactive	inactive	inactive	-1.61	-0.345	inactive	-3.95	inactive	inactive
O=[N+]([O-])c1ccccc1-c1ccccc1	> 92	inactive	inactive	inactive	inactive	inactive	inactive	–	inactive	inactive	inactive	inactive	inactive	inactive	-0.891	-6.56	inactive	0.722	inactive	inactive
ClC(Br)Br	> 92	inactive	inactive	inactive	inactive	inactive	inactive	inactive	inactive	inactive	inactive	inactive	inactive	inactive	0.329	-8.35	inactive	0.757	inactive	inactive
CCCCCCCCCCCOC(=O)c1ccccc1C(=O)OCCCCCCCCCCC	> 92	inactive	inactive	–	inactive	–	inactive	inactive	inactive	inactive	inactive	inactive	inactive	inactive	-2.18	0.22	inactive	1.44	–	inactive
O=NN1CCCCC1	> 92	inactive	inactive	inactive	inactive	inactive	inactive	inactive	inactive	inactive	inactive	–	inactive	inactive	1.05	-3.04	inactive	-1.74	inactive	inactive
Nc1ccc2ccccc2c1	> 92	inactive	inactive	inactive	–	inactive	inactive	–	inactive	–	inactive	inactive	inactive	inactive	–	-2.41	inactive	–	inactive	inactive
S=c1[nH]c2ccccc2[nH]1	> 92	inactive	inactive	inactive	10 µM (active)	–	inactive	inactive	inactive	inactive	inactive	inactive	inactive	inactive	1.98	-5.62	–	-7.5	inactive	inactive
OCCBr	> 92	inactive	inactive	inactive	inactive	–	inactive	–	inactive	inactive	inactive	inactive	inactive	inactive	-0.283	2.96	inactive	-0.978	inactive	inactive
C=CCc1cc(OC)c2c(c1)OCO2	> 92	inactive	inactive	inactive	10 µM (active)	inactive	inactive	inactive	inactive	–	inactive	inactive	inactive	inactive	0.0584	5.39	inactive	-3.31	inactive	inactive
CCC#N	> 92	inactive	inactive	inactive	inactive	inactive	inactive	inactive	–	inactive	–	inactive	–	–	–	-3.95	inactive	-2.01	inactive	inactive
